# Measured values: article PMC7862700, “An all-to-all approach to the identification of sequence-specific readers for epigenetic DNA modifications on cytosine”
# Tests used:
# Experiment in all cases: DAPPL (digital affinity profiling via proximity ligation, sequencing); 10 mM Tris-HCl pH 7.5, 50 mM NaCl, 1 mM DTT, 4% glycerol, room temperature, 30 min; GST-TFs on glutathione beads, 16-mer random dsDNA library, 0.1% formaldehyde crosslink after washing; high values mean tight binding
# Conditions in all cases: protein: recombinant; tags: N-terminal GST; dsDNA, one strand shown
# [1] = target: ETV1 (Homo sapiens, UniProt P50549 1-477)
# ETV1, sequence (P50549 whole entry, the tested form may be a part): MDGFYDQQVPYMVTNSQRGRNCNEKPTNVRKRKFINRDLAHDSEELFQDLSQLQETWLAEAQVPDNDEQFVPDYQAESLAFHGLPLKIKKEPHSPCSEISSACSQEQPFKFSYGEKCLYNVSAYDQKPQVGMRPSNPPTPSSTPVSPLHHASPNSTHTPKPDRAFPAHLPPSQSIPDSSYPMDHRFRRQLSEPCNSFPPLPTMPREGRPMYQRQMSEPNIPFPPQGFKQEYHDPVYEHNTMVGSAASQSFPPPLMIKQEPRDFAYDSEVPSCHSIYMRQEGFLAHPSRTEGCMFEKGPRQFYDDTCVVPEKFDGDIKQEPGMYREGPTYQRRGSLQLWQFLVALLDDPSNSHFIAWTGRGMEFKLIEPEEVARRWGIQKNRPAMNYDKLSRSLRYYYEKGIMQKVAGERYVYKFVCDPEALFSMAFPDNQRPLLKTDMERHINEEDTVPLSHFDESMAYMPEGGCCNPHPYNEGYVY
# Summary of the method: (§1)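 The binding signal reported is, for every hexamer, its read frequency for a factor over its read frequency for the tag-only sample. Reads came from pools of yeast-expressed, GST-fused human transcription factors on glutathione beads, barcoded with DNA and mixed with that sample, which were incubated with 200 nmole of a random double-stranded 16-mer DNA library in Tris/NaCl/DTT/glycerol buffer at room temperature for 30 min. After washing, the pools were crosslinked with 0.1% formaldehyde, proximity-ligated with BsaI/T4 ligase for 1 h at 37 °C, PCR-amplified and sequenced on an Illumina NextSeq500.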
# [2] = target: T1, ERF (Homo sapiens, UniProt P50548 1-548)
# T1 sequence: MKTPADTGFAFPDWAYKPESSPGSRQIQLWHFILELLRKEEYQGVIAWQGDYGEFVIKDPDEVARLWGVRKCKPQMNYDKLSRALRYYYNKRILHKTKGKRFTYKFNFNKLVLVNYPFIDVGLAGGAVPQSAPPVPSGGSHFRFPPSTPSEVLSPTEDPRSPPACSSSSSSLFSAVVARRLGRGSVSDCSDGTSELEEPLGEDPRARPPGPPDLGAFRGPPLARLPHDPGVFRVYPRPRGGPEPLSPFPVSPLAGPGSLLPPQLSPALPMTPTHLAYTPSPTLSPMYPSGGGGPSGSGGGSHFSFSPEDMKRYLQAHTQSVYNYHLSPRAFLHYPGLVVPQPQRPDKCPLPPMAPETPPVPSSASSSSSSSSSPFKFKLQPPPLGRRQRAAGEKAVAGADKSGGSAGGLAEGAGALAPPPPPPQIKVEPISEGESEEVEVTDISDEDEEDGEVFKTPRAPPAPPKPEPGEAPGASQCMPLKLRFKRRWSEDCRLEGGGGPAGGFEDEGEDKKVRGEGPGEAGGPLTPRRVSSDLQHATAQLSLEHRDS
# Summary of the method: as §1
# [3] = target: T2, ETV3L (Homo sapiens, UniProt Q6ZN32 1-361)
# T2 sequence: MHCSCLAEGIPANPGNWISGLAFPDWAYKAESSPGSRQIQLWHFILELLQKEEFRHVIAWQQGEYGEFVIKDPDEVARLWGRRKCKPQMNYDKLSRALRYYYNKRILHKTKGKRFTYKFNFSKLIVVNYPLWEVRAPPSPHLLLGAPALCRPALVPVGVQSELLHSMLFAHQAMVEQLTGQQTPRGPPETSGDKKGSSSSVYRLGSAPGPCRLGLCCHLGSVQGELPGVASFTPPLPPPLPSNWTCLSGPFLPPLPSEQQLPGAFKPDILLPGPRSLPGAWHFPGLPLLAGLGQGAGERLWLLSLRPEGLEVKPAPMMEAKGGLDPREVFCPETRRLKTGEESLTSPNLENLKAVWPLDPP
# Summary of the method: as §1
# [4] = target: T3, ETS2 (Homo sapiens, UniProt P15036 1-469)
# T3 sequence: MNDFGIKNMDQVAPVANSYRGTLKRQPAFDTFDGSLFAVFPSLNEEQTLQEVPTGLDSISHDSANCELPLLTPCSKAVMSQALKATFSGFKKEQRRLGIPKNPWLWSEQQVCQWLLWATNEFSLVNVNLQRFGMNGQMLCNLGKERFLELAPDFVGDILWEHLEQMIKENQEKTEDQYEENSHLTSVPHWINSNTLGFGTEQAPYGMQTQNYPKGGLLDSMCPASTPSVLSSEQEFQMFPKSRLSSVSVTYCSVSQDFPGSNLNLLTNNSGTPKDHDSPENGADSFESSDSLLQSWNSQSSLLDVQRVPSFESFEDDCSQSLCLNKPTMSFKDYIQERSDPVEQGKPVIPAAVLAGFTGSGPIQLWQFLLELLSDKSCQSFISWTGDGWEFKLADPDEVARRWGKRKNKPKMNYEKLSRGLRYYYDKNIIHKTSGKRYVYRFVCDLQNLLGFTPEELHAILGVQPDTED
# Summary of the method: as §1
# [5] = target: T4, SPDEF (Homo sapiens, UniProt O95238 1-335)
# T4 sequence: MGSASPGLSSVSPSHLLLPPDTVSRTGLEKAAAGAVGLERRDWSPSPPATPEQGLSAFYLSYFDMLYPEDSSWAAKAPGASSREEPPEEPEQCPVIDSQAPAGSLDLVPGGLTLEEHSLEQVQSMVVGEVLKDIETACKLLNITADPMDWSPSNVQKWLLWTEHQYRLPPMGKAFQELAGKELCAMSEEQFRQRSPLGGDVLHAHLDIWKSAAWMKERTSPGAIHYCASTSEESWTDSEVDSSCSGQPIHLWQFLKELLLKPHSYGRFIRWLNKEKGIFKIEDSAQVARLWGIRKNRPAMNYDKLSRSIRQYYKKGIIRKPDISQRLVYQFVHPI
# Summary of the method: as §1
# [6] = target: T5, ETV7 (Homo sapiens, UniProt Q9Y603 1-341)
# T5 sequence: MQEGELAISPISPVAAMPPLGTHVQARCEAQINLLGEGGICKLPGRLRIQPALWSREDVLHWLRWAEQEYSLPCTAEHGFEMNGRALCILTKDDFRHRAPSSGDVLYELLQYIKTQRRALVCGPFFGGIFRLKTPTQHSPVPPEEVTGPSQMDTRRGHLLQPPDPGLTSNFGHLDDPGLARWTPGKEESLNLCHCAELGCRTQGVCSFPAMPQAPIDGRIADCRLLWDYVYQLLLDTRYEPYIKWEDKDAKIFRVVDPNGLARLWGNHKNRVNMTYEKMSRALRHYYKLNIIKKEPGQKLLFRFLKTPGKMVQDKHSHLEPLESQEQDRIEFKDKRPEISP
# Summary of the method: as §1
# [7] = target: T6, ELF5 (Homo sapiens, UniProt Q9UKW6-2 1-255)
# T6 sequence: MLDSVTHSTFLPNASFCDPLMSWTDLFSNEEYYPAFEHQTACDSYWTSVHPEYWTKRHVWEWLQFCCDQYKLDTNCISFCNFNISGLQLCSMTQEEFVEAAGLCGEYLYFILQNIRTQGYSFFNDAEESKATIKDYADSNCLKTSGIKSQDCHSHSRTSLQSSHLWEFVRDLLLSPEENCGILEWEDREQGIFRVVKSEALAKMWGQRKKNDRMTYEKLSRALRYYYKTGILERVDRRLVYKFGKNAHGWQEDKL
# Summary of the method: as §1
# [8] = target: T7, ETV3 (Homo sapiens, UniProt P41162-2 1-143)
# T7 sequence: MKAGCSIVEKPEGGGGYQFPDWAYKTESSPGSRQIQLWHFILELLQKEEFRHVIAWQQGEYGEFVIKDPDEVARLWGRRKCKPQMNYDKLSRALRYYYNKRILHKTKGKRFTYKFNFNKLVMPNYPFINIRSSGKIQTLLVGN
# Summary of the method: as §1
# [9] = target: ETV6 (Homo sapiens, UniProt P41212 1-452)
# ETV6, sequence (P41212 whole entry): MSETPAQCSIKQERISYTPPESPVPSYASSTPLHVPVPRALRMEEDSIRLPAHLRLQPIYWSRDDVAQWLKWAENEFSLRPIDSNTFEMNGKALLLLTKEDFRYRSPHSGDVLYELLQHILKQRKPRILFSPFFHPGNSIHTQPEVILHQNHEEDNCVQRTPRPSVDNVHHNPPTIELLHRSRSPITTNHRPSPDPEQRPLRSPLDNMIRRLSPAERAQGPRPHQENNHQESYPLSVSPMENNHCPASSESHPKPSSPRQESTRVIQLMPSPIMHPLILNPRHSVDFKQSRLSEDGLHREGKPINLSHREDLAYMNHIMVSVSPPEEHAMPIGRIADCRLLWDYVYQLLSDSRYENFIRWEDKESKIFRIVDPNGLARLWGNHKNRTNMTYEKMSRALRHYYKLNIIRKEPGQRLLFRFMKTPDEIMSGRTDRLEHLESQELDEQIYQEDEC
# Summary of the method: as §1
sequence,measurement,setting,value
AACTCT,binding signal,[1],"1.36 fold enrichment (6-mer frequency, TF over GST control)"
same,binding signal,[2],"1.33 fold enrichment (6-mer frequency, TF over GST control)"
same,binding signal,[3],"1.27 fold enrichment (6-mer frequency, TF over GST control)"
same,binding signal,[4],"1.32 fold enrichment (6-mer frequency, TF over GST control)"
same,binding signal,[5],"1.35 fold enrichment (6-mer frequency, TF over GST control)"
same,binding signal,[6],"1.24 fold enrichment (6-mer frequency, TF over GST control)"
same,binding signal,[7],"1.35 fold enrichment (6-mer frequency, TF over GST control)"
same,binding signal,[8],"1.34 fold enrichment (6-mer frequency, TF over GST control)"
same,binding signal,[9],"1.33 fold enrichment (6-mer frequency, TF over GST control)"
